From PubChem BioAssay (Tox21)
Inconclusive results are not listed. A number with no mark means an inactive call. Unless noted, calls come from the whole dose curve.

Test system: not listed separately
Test: qHTS assay to identify small molecule agonists of the estrogen related receptor signaling pathway with the pleiotropic PPARgamma coactivator (PGC) from Tox21 10K library (AID 1224842; active = well fitted activation curve with a large enough effect in the repeat runs; note: nearly all actives have a fitted effect of over 15% in size)
Conditions: PGC/ERR reporter cell line, luciferase ONE-Glo, 18 h; series mostly up to 92.4 µM; activation: at the top concentration
Outline: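 PGC/ERR reporter cell line, 2,000 cells per well, incubated 6 h at 37 C before 23 nL compound in DMSO was added. After 18 h at 37 C, One-Glo luminescence read following 30 min at room temperature.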
% is set by controls: 0 for no effect and ±100 for the full control effect.

Row | SMILES | activation
1 | O=C(O)C1CCC(C(=O)O)CC1 (stereo not given) | 7.94%
2 | Cc1occc1S | 4.5%
3 | Cc1cc(NC(=O)C(=O)O)cc(C)c1Oc1ccc(O)c2c1CCC2 | -0.7%
4 | OC(CCN1CCCCC1)(c1ccccc1)C1CCCCC1 (stereo not given) | -4.47% [at 42.5 µM]
5 | NC[C@H]1O[C@H](O[C@H]2[C@H](O)[C@@H](O[C@H]3O[C@H](CO)[C@@H](O)[C@H](N)[C@H]3O)[C@H](N)C[C@@H]2N)[C@H](O)[C@@H](O)[C@@H]1O | 1.17% [at 8.39 µM]
6 | Cc1ccc(C(N)=O)cc1N | -5.31%
7 | Cc1cccc(OCCOc2cccc(C)c2)c1 | 5.32%
8 | CC(=O)[C@@]1(O)CC[C@H]2[C@@H]3C[C@H](C)C4=CC(=O)CC[C@]4(C)[C@H]3CC[C@@]21C | -11% [at 42.5 µM]
9 | Nc1nc(CC(=O)O)cs1 | -21.9%

Target: Thyrotropin receptor (Homo sapiens) (UniProt P16473)
Test: qHTS assay to identify small molecule agonists of the thyroid stimulating hormone receptor (TSHR) signaling pathway (AID 1224843); note: nearly all actives have a fitted effect of over 45% in size
Conditions: TSHR-HEK293 cells, cAMP HTRF, agonist mode, 30 min; series mostly up to 92.4 µM; activation: at the top concentration
Outline: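 Agonist-mode screen: TSHR HEK293 cells received test chemicals for half an hour at room temperature, then HTRF cAMP detection reagents for one hour prior to fluorescence measurement. Each chemical ran as a 15-concentration series, triplicated.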

Chain of Thyrotropin receptor (Homo sapiens) (P16473 whole entry, looked up): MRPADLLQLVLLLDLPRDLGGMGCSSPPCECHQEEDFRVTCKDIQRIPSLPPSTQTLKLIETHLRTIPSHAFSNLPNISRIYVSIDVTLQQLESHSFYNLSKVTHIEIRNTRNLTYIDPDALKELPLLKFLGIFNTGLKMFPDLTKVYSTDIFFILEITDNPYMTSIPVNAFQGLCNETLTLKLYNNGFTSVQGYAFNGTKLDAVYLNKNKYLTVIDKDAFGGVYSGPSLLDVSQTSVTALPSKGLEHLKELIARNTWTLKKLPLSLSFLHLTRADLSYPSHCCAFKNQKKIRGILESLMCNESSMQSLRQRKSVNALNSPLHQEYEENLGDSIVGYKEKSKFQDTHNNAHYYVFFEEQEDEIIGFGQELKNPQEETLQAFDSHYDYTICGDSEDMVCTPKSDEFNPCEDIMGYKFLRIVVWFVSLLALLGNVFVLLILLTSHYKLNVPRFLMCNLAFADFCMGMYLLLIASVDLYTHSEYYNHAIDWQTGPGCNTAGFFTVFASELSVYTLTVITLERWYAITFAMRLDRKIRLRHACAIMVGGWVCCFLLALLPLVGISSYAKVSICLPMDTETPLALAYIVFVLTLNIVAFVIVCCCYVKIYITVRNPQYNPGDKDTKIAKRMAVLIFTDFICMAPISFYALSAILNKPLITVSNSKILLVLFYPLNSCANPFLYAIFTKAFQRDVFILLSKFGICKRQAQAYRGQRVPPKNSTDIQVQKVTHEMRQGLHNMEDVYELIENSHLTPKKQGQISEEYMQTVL

Row | SMILES | activation
10 | C[Si](C)O[Si](C)(C)O[Si](C)(C)O[Si](C)C | -3.01%
11 | O=C(O)C1CCC(C(=O)O)CC1 (stereo not given) | -5.35%
12 | Cc1occc1S | -1.15%
13 | CC/C(=C\C(=N/O)C(N)=O)C(C)[N+](=O)[O-] (stereo not given) | 1.28%
14 | CC(CN)CCCN (stereo not given) | -4.55%
15 | CC(C)NCC(O)COc1ccc(CC(N)=O)cc1 (stereo not given) | -7.38%
16 | CCN(CC)CCc1nc(-c2ccccc2)no1 | -3.23% [at 42.5 µM]
17 | CC(=O)O[C@H]1C[C@@H]2CC[C@@H]3[C@H](CC[C@@]4(C)[C@H]3C[C@H]([N+]3(C)CCCCC3)[C@@H]4OC(C)=O)[C@@]2(C)C[C@@H]1N1CCCCC1 | 1.26% [at 42.5 µM]
18 | CC(C)(C)c1ccc(S)cc1 | 2.11%
19 | NCc1ccccc1 | 13.4%
20 | CC(=O)N(CC(=O)N(C)C)c1ccccc1 | 0.907% [at 42.5 µM]
21 | CC(C)CC=O | 2.77%
22 | O=S1(=O)N=C(O)c2ccccc21 | 0.0112% [at 42.5 µM]
23 | O=[N+]([O-])c1cccc(Cl)c1Cl | -22.9%
24 | CC(=O)NCCCS(=O)(=O)O | -0.626% [at 42.5 µM]
25 | NC[C@H]1O[C@H](O[C@H]2[C@H](O)[C@@H](O[C@H]3O[C@H](CO)[C@@H](O)[C@H](N)[C@H]3O)[C@H](N)C[C@@H]2N)[C@H](O)[C@@H](O)[C@@H]1O | -0.345% [at 8.39 µM]

Row | SMILES | activation
26 | Cc1ccc(C(N)=O)cc1N | -10.3%
27 | C=CC(=O)OCCOC(=O)CCC(=O)O | 18%
28 | O=C(O)[C@@H]1[C@H]2C[C@H]3c4[nH]c5ccccc5c4CCN3C[C@@H]2CC[C@@H]1O | 2.33% [at 42.5 µM]
29 | Cn1c(NCCN(CCO)CCCc2ccc([N+](=O)[O-])cc2)cc(=O)n(C)c1=O | -0.878% [at 42.5 µM]
30 | CCCCCCCC/C=C\CCCCCCCC(N)=O | 17.3%
31 | CC(C)CCCC(C)CCO (stereo not given) | -1.2%
32 | C=C(C)C(=O)OC(C)C | 2.77%
33 | CN1CCC(=C2c3ccccc3C=Cc3ccccc32)CC1 | -0.457% [at 42.5 µM]
34 | CCCC[C@H]1CN(CC2CCOCC2)C(=O)OC12CCN(C1(C)CCN(C(=O)c3c(C)ncnc3C)CC1)CC2 | -7.9%
35 | CC(=O)[C@@]1(O)CC[C@H]2[C@@H]3C[C@H](C)C4=CC(=O)CC[C@]4(C)[C@H]3CC[C@@]21C | 1.91% [at 42.5 µM]
36 | CCc1nn(C2CCCCC2)c2cc(C3(C#N)CCC(C(=O)O)CC3)ccc12 (stereo not given) | 4.09%
37 | Nc1nc(CC(=O)O)cs1 | -11.2%
38 | CC(=O)SCc1ccco1 | 2.2%
39 | CCCC(=O)OCC | 15.1%
40 | Cc1c(Cn2ccnc2)c2ccccc2n1CCC(=O)O | -1.38% [at 42.5 µM]
